In PubChem BioAssay AID2451 (National Center for Advancing Translational Sciences (NCATS), 2010) one finds Potency data, which are given here for 70 compounds.

In all, about 290,000 compounds went through this assay and about 2,100 (0.72%) were called active. Where a call stands in place of a potency, no number is given. Roughly 4% stayed inconclusive and do not appear here. Calls follow the shape of the dose curve; as a rule, active = well fitted inhibition curve with a large enough effect; inconclusive = small, poorly fitted or top-dose-only effect, or effect the other way; inactive = flat fitted curve, though single readings scatter. Many of the other results were omitted from the sample, so actives are more common in it than they were.
Potency is read from the fitted curve at half-maximal effect.

The target in the assay is Fructose-bisphosphate aldolase (Giardia intestinalis (strain ATCC 50803 / WB clone C6)) (UniProt A8B2U2). Nature of the assay: qHTS Assay for Inhibitors of Fructose-1,6-bisphosphate Aldolase from Giardia Lamblia. Also: nearly all actives have a fitted effect of over 55% in size. Conditions: purified Giardia FBPA; series mostly up to 59.6 µM. An excerpt: Assay Provider: Osnat Herzberg, University of Maryland
Fructose-bisphosphate aldolase (Giardia intestinalis (strain ATCC 50803 / WB clone C6)), sequence (A8B2U2 whole entry, looked up): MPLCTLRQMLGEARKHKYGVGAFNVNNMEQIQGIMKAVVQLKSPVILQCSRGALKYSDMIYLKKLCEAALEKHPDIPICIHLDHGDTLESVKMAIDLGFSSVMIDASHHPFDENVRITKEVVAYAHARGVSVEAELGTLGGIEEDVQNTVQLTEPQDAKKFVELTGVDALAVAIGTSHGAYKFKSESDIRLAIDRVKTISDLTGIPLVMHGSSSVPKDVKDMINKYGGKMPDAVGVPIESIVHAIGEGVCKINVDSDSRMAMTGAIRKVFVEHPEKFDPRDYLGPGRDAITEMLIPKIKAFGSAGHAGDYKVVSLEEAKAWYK
The objective of this project is to obtain compounds that inhibit Giardia lamblia growth. G. lamblia is a human pathogen which afflicts impoverished nations; it is the most common cause of outbreaks of diarrhea in the United States. During the course of our study of potential drug targets in Giardia, we have identified the Class II (Zn2+ functions in electrophilic catalysis) fructose-1,6-bisphosphate aldolase (FBPA) as an excellent candidate for drug targeting. FBPA is a key glycolytic pathway enzyme, essential for G. lamblia survival. The human FBPA belongs to the Class I aldolases, which have a different substrate binding site structure and a radically different catalytic mechanism (employing a lysine-Schiff base intermediate). Therefore, affinity-based or mechanism-based inhibitors of the Giardia FBPA are expected not to interfere with the catalytic function of the human FBPA.
A glyceraldehyde-3-phosphate dehydrogenase/triose phosphate isomerase/NAD/arsenate coupled assay was adapted to the 1536-well HTP format for use in the primary screen. This was done by coupling it to a diaphorase/resazurin/resorufin reaction that can be monitored by fluorescence (excitation, 544 nm; emission, 590 nm). Compounds identified in this screen will be further evaluated by coupling the glycerol-3-phosphate/triose phosphate isomerase/NADH assay to a phenazine methosulfate/tetranitroblue tetrazolium color reaction. False positives due to the dehydrogenases and diaphorase inhibition will be eliminated, and selectivity assay will triage inhibitors of mammalian triose phosphate isomerase and the Class I FBPA. G. lamblia FBPA inhibitors identified by the in vitro analyses will be examined for growth inhibition of Giardia trophozoites, and for cytotoxicity in human cells.
Step,Parameter,Value,Description
1,Enzyme reagent,2 uL,40 nM FBPA
2,Compound,23 nL,3.68 nM-57.5 uM final concentration
3,Time,10 min,RT Incubation
4,Substrate/detection Reagent,2 uL,Substrate + enzyme coupling system + AmpLite Red kit
5,Time,20 min,RT Incubation
6,Detector,525 nm/598 nm (Fluorescence),ViewLux Fluorescence Read (Read 1)
1,Medium-binding black solid-bottom Kalypsys plates. FRD or Kalypsys dispenser, 2 uL of FBPA enzyme. Bottle kept at 4C.
2,Compound Library (10 mM ,1:5 dilution). Pin-transferred for a [final] range of 3.68 nM-57.5 uM.
4,FRD or Kalypsys dispenser, 2 uL of reaction mixture. Bottle kept at 4C and covered in foil to protect from light.
6,ViewLux Protocol 1194; Excitation filter wheel A (525/20 Pol; BODIPY TMR FP), Emission filter wheel B (598/25 S; BODIPY TMR FP S).
Keywords: Fructose-bisphosphate aldolase, FBPA , Giardia lamblia , Giardia, HTS, Inhibitors
For `COc1ccccc1-c1nnc(NC(=O)c2cccc(N3C(=O)CCC3=O)c2)o1`, the Potency entry is “inactive”.
To `COc1ccc(C(=O)CC(=O)c2ccc(C)cc2)c(O)c1` belongs “inactive”; to `COC(=O)N1CCC2(CCCN(Cc3ccccc3OC)C2)CC1`, “inactive”; to `NC(=O)CC(NC(=O)Cc1ccc(Br)cc1)c1ccc(NC2CC3CCC2C3)c([N+](=O)[O-])c1` (stereo not given), “inactive”.
To `Cc1nc(N2CCOCC2)sc1C(=O)NN` belongs 12.6 µM (active); to `CCOC(=O)[C@@H]1[C@H]2COc3cc(OC)ccc3[C@@H]2N2C(=O)N(c3cccc(C)c3)C(=O)[C@@]12C`, “inactive”; to `Oc1c(C=Nc2cccc3nsnc23)ccc2ccccc12`, 5 µM (active).
For `Cc1cc(C)c2c(=O)[nH]c(SCC(=O)Nc3ccc(Br)cc3)nc2n1`, the Potency is 31.6 µM (active).
In the case of `O=C(NC(c1ccccc1)c1ccccc1)N1CCN(CCO)CC1` it was “inactive”; in that of `COc1ccc(-c2ccc(C3C4C=CCCC4(C)C(=O)N3Cc3ccccc3)c(F)c2)cc1OC` (stereo not given), “inactive”.
In the case of `O=C(O)C(c1ccccc1)N1C(=O)/C(=C\c2ccc(-c3cccc(Cl)c3)o2)SC1=S` (stereo not given) it was “inactive”; in that of `COc1ccccc1CN1CCN(C(=O)Cc2ccccc2)CC1`, 17.8 µM (active); in that of `CCCOC1CCCN(C(=O)c2cc(COc3cncc(Cl)c3)on2)C1` (stereo not given), “inactive”.
For the compound `COc1cc(CN2CC(C)CC(C)C2)cc([N+](=O)[O-])c1O` (stereo not given), the Potency result was “inactive”.
For the compound `COc1ccc(NC(=O)C(CC(C)C)NC(=O)C2CCC(C)CC2)cc1` (stereo not given), the Potency entry is “inactive”.
To `O=C(NCCCc1ccccc1)c1cc(COc2c(F)cccc2F)on1` belongs “inactive”; to `CCCCOC(=O)Nc1nnc(CC(=O)NCc2ccccc2)s1`, “inactive”; to `Cc1ccc(C(=O)Nc2nnc(C3=COCCO3)o2)cc1C`, 31.6 µM (active).
As to `CC(=O)NC(CC(=O)Nc1nccs1)c1ccccc1` (stereo not given), the Potency entry was “inactive”.
In the case of `CN(C)CCOc1ccc(Cl)cc1C(C)(C)C` it was 14.1 µM (active); in that of `Cc1ccc(N(Cc2cc(=O)[nH]c3ccccc23)C(=O)CCl)cc1`, “inactive”; in that of `COc1cc(NC(=O)C2=CC(c3ccc(C)cc3)=NS(=O)(=O)N2C)cc(OC)c1OC`, “inactive”.
For `CCN(CC(=O)Nc1ccc(S(=O)(=O)N2CCCC2)cc1)CC(=O)Nc1cccc(OC)c1`, the Potency is 5 µM (active).
For the compound `COCCCNCCOCCOc1ccc(Cl)cc1Br`, the Potency entry was “inactive”.
With `Cc1nc(-c2ccc(Cl)cc2)sc1C(=O)NN`, the Potency result is “inactive”.
In the case of `CC(C)CCNC(=O)c1ccc2c(Cl)c3c(nc2c1)CCC3` it was “inactive”.
Regarding `COc1cc(C(=S)N2CCOCC2)cc(OC)c1OC(=O)c1ccc([N+](=O)[O-])cc1[N+](=O)[O-]`, the Potency entry was “inactive”.
In the case of `Cc1cc(=O)[nH]c(SCC(=O)Nc2ccc(Br)cc2)n1` it was “inactive”; in that of `CCOC(=O)N1CCC(NC(=O)c2ccc3nc(N4CCOCC4)sc3c2)CC1`, “inactive”.
`Cc1ccc(-n2c(SCC(=O)N3CCC(C(=O)O)CC3)nc3ccccc3c2=O)cc1C`: the Potency entry is “inactive”.
To `Cc1ccc(OCCCCc2c(C)n[nH]c2C)cc1` belongs 20 µM (active); to `CCN(CC(=O)Nc1cccc(S(N)(=O)=O)c1)Cc1nc2ccccc2c(=O)[nH]1`, “inactive”.
To `Cc1ccccc1NC(=O)C1CCN(C(=O)NC2CCCCC2)CC1` belongs “inactive”; to `CNC(=S)N/N=C/c1ccc(N2CCOCC2)s1`, 12.6 µM (active); to `O=S(=O)(Nc1ccc2cn[nH]c2c1)c1ccccc1`, “inactive”.
Consider `O=S(=O)(Nc1ccc2nc(-c3ccco3)[nH]c2c1)c1ccccc1`, for which the Potency was 19.9 µM (active).
As to `Cc1cc(C)c(C#N)c(N2CCC(C(N)=O)CC2)n1`, the Potency entry was “inactive”.
To `CCS(=O)(=O)Nc1ccc(C(=O)NCCSc2ccccc2)cc1` belongs “inactive”.
In the case of `CO/N=C(\C(=O)N[C@@H]1C(=O)N2C(C(=O)O)=C(COC(C)=O)CS[C@H]12)c1csc(N)n1` (stereo in doubt) it was “inactive”.
For the compound `O=C(CCCC(=O)N1CCN(c2cccc(Cl)c2)CC1)c1ccccc1`, the Potency result was “inactive”.
To `CCOc1ccc(N(CC(=O)NCCc2ccc(F)cc2)S(=O)(=O)c2ccccc2)cc1` belongs “inactive”; to `CNC(=O)C(=O)N/N=C/c1ccccn1`, “inactive”.
In the case of `O=C(NC(=S)N1C[C@H]2C[C@H](C1)c1cccc(=O)n1C2)c1ccc(F)cc1`, the Potency was 7.94 µM (active).
To `Cc1ccc(NS(=O)(=O)c2ccc3c(c2)oc(=O)n3C)c(C)c1` belongs “inactive”.
To `CC(=O)OCCN(CCCn1c(-c2ccncc2)nc2ccccc21)c1nc(-c2ccc(C)cc2)cs1` belongs “inactive”; to `Cc1cccc(NC(=S)NCCc2ccc(Cl)cc2)c1C`, “inactive”; to `COc1ccccc1CCNS(=O)(=O)c1cn(C)nc1C`, “inactive”.
For the compound `COc1ccc(CNC(=O)c2cc(=O)c3c(C)cc(C)cc3o2)cc1`, the Potency result was “inactive”.
To `CC(=O)NCCC(=O)Nc1cc(S(=O)(=O)N2CCOCC2)ccc1N1CCOCC1` belongs “inactive”; to `O=C(Nc1ccc(O)cc1)c1ccc(NC(=O)c2ccco2)cc1`, “inactive”.
To `COC(=O)C1=CN(c2ccc(F)c(F)c2)C=C(C(=O)OC)C1c1ccc([N+](=O)[O-])cc1` belongs “inactive”; to `Cc1ccccc1C(=O)N1CCC(C(=O)Oc2ccc(C#N)cc2)CC1`, “inactive”; to `COc1cc(NC(=O)NCC2CCN(Cc3ccc(C)cc3)CC2)cc(OC)c1OC`, “inactive”.
To `O=C(NC(=S)Nc1ncccn1)c1ccccc1Br` belongs 3.98 µM (active).
As to `O=C(NC(=S)Nc1ccc(Cl)cc1Cl)C1CC1`, the Potency result is “inactive”.
To `O=C(NC(=S)Nc1ccc(S(=O)(=O)Nc2ncccn2)cc1)c1cccc(Br)c1` belongs “inactive”; to `Cc1ccc(/C=C(\C#N)C(=O)Nc2cccc3ncccc23)o1`, 5.61 µM (active).
To `O=C(N/N=C/c1ccc(O)c2ccccc12)c1cccnc1` belongs “inactive”; to `CCN(CC(=O)Nc1ccc(Cl)c(S(=O)(=O)N(C)C)c1)Cc1nc2ccccc2c(=O)[nH]1`, “inactive”; to `Cc1cc(C(=O)N/N=C/c2ccc(N3CCOCC3)cc2)c(C)o1`, “inactive”.
To `COCCNC(=S)Nc1cc(S(=O)(=O)N2CCOCC2)ccc1N1CCCCC1` belongs 2.81 µM (active); to `CCCNC(=O)c1ccc(N2CCC3(CC2)CC(c2ccc(Cl)cc2)=NO3)c([N+](=O)[O-])c1`, “inactive”; to `COc1ccccc1C1C(C(N)=O)=C(C)Nc2nc(CCCO)nn21` (stereo not given), “inactive”.
`CCN(CC(=O)NC(=O)NCc1ccccc1)Cc1nc2ccccc2c(=O)[nH]1`: the Potency was 17.7 µM (active).
To `CS(=O)(=O)N1CCN(C(=O)Cc2ccccc2)CC1` belongs “inactive”.
`Cc1ccc(C(=O)NC2CCN(C(=O)Nc3ccc(F)cc3)CC2)cc1`: the Potency entry is “inactive”.
In the case of `O=C(Nc1cccc2ncccc12)C(Cl)(Cl)Cl` it was “inactive”; in that of `O=C(N/N=C/c1ccccn1)c1cccnc1`, 4.46 µM (active).
In the case of `Cc1nnc(SCC(=O)NC2CCCC2)s1` it was “inactive”; in that of `COc1cccc(C(=O)N2C[C@H]3C[C@@H](C2)c2cccc(=O)n2C3)c1`, “inactive”.
